According to PubChem BioAssay (Tox21):
Results filed as inconclusive are left out. Calls of active or inactive are those of the source. Calls follow the shape of the dose curve; as a rule, active = well fitted inhibition curve with a large enough effect in the repeat runs; inconclusive = weak or mixed curves; inactive = flat fitted curve, though single readings scatter.

Biological target: Voltage-gated inwardly rectifying potassium channel KCNH2 (Homo sapiens) (UniProt Q12809)
Assay: Human Ether-a-go-go-Related Gene (hERG) channel small molecule antagonists: fluorescence cell-based qHTS assay (AID 1671200); also: nearly all actives have a fitted effect of over 50% in size
Settings: hERG-U2OS cells, FluxOR thallium flux fluorescence; series mostly up to 76.8 µM; activity change, negative = inhibition: at the top concentration
Excerpt: National Center for Advancing Translational Sciences [NCATS]
U.S. Environmental Protection Agency [EPA]
National Institutes of Environmental Health Sciences [NIEHS]
National Toxicology Program [NTP]
U.S. Food and Drug Administration [FDA]
Mutations in the hERG channel cause Long QT (LQT) syndrome. LQT syndrome is a cardiac disorder which can cause ventricle arrhythmia and sudden death. Additionally, compounds which block the hERG channel can cause acquired LQT syndrome. Several FDA approved drugs have been removed from the market due to their hERG blocking activity. A cell-based hERG channel inhibition assay can be used to screen chemical compounds that inhibit hERG channel. This assay measures hERG channel activity using thallium ions as surrogate ions to measure potassium into the cells.
Tox21 Assay Protocol Summary:
hERG-U2OS cells were resuspended in culture medium and dispensed into 1536-well, black wall/clear-bottom plates at 1000cells/well/3uL using a Multidrop Combi dispenser (Thermo Fisher, Waltham, MA). After plates were incubated at 37 C overnight, 3 uL of Loading Buffer provided by FluxOR II Potassium Ion Channel Assay kit (Thermo, Carlsbad, CA) was added to each well. The assay plates were then incubated at room temperature in the dark for 1h. […] After the assay plates were incubated at room temperature for 10 min, 1 uL of Stimulus Buffer provided by FluxOR II Potassium Ion Channel Assay kit was added into each well and fluorescence intensity (480nm excitation/540nm emission) was continuously measured for 2 min at 1 second intervals using a Functional Drug Screening System (FDSS) 7000EX kinetic plate reader (Hamamatsu, Japan).
% is scaled to controls: 0 for no effect and ±100 for the full control effect; potency is read from the fitted curve at half-maximal effect.

Chain of Voltage-gated inwardly rectifying potassium channel KCNH2 (Homo sapiens) (Q12809 whole entry, looked up): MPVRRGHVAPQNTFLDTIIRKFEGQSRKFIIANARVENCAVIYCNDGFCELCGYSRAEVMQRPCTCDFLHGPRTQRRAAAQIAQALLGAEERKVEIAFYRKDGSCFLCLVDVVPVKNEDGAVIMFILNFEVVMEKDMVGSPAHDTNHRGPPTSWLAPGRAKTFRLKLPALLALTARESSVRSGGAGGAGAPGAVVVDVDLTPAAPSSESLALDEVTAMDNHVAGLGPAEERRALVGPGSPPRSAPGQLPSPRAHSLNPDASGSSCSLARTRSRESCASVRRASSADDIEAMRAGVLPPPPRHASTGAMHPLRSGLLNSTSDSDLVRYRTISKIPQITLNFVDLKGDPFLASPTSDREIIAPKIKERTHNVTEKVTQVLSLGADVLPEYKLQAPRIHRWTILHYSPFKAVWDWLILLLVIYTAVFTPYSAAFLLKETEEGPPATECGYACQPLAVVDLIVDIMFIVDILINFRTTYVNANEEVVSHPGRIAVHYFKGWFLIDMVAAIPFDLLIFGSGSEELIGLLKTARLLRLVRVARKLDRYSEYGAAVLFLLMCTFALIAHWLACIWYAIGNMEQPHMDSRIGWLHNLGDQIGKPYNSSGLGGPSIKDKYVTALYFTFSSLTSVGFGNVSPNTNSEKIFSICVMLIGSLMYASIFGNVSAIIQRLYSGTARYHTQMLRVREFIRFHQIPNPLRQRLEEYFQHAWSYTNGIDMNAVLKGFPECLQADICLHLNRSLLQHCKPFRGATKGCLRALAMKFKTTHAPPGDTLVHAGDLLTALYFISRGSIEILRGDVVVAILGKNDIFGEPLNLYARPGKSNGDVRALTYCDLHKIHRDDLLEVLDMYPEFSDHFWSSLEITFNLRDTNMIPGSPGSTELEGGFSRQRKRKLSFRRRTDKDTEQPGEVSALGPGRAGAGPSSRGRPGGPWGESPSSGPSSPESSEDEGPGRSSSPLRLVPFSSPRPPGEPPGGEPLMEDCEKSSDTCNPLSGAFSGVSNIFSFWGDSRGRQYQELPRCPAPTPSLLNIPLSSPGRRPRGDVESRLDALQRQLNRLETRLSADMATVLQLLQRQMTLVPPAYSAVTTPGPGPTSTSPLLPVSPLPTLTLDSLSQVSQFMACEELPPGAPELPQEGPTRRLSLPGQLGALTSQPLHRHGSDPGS

Row | SMILES | activity change, negative = inhibition | Potency
1 | CN1CCN(C(=O)O[C@H]2c3nccnc3C(=O)N2c2ccc(Cl)cn2)CC1 | -9.29% [at 35.3 µM] (inactive) | 
2 | CCCCc1ccc(O)cc1 | 0.767% (inactive) | 
3 | Oc1c(Cl)cccc1Cl | 9.36% (inactive) | 
4 | CNC(=O)O/N=C(\C)SC | 3.27% (inactive) | 
5 | CC(C1CC1)C(O)(Cn1cncn1)c1ccc(Cl)cc1 (stereo not given) | -9.8% (inactive) | 
6 | ClCCCN1CCN(c2cccc(Cl)c2)CC1 |  | 10.7 µM (active)
7 | O=C1CN2CCOC2(c2ccccc2Cl)c2cc(Cl)ccc2N1 (stereo not given) | -20.8% [at 35.3 µM] (inactive) | 
8 | CCCCCCBr | 5.07% (inactive) | 
9 | Cc1cc(C)nc(Nc2ccccc2)n1 | 1.25% (inactive) | 
10 | CCOc1nc(C(Cl)(Cl)Cl)ns1 | 1.17% (inactive) | 
11 | COc1cc(OC)nc(Oc2cccc(Oc3nc(OC)cc(OC)n3)c2C(=O)O)n1 | -1.03% (inactive) | 
12 | CC(C(=O)c1ccccc1)N(C)C (stereo not given) | 9.11% [at 35.3 µM] (inactive) | 
13 | CCC(=O)c1ccccc1 | 1.4% (inactive) | 
14 | CCC1(c2ccccc2)C(=O)N=C(O)NC1=O (stereo not given) | 6.05% (inactive) | 
15 | CN1CCC(N(Cc2ccccc2)c2ccccc2)CC1 |  | 5.35 µM (active)
16 | Nc1cnn(-c2ccccc2)c(=O)c1Cl | 2.2% (inactive) | 
17 | CC(CCc1ccccc1)NC(C)C(O)c1ccc(O)cc1 (stereo not given) |  | 4.77 µM (active)
18 | CCCCc1c(C)nc(NCC)[nH]c1=O | 0.413% (inactive) | 
19 | O=C1c2ccccc2C(=O)c2ccccc21 | 3.3% [at 15.8 µM] (inactive) | 
20 | CC(C)(C)OC(=O)c1ncn2c1[C@@H]1CCCN1C(=O)c1c(Br)cccc1-2 | 0.208% [at 35.3 µM] (inactive) | 

Row | SMILES | activity change, negative = inhibition | Potency
21 | CCOP(=S)(OCC)SCSP(=S)(OCC)OCC | -11.6% (inactive) | 
22 | ClC(Cl)Br | -1.84% (inactive) | 
23 | Fc1ccc(C2(Cn3cncn3)OC2c2ccccc2Cl)cc1 (stereo not given) | -7.77% (inactive) | 
24 | CCCSC(=O)Cl | 2% (inactive) | 
25 | CC(Oc1ccc(Oc2ncc(C(F)(F)F)cc2Cl)cc1)C(=O)O (stereo not given) | -1.1% (inactive) | 
26 | CCCCOC(=O)[C@@H](C)Oc1ccc(Oc2ccc(C#N)cc2F)cc1 |  | 4.34 µM (active)
27 | N#CC(CCc1ccc(Cl)cc1)(Cn1cncn1)c1ccccc1 (stereo not given) |  | 21.9 µM (active)
28 | CCSC(=O)N(CC)C1CCCCC1 | -6.06% (inactive) | 
29 | CC1(C)C(=O)NC(=O)NC1=O | -2.43% (inactive) | 
30 | CC1=C(C(=O)Nc2ccccc2)S(=O)(=O)CCO1 | 1.81% (inactive) | 
31 | COC(C)(C)C | -0.902% (inactive) | 
32 | CN/C(=N\[N+](=O)[O-])NCC1CCOC1 (stereo not given) | -7.61% (inactive) | 
33 | CCN(Cc1ccc(Cl)nc1)/C(=C/[N+](=O)[O-])NC | -3.69% [at 35.3 µM] (inactive) | 
34 | O=C(Nc1ccccc1)N(Cc1ccc(Cl)cc1)C1CCCC1 |  | 38.9 µM (active)
35 | COc1ccc(C(=O)N2CCCC2=O)cc1 | -1.38% [at 35.3 µM] (inactive) | 
36 | COP(N)(=S)Oc1ccccc1C(=O)OC(C)C (stereo not given) | -0.812% (inactive) | 
37 | CN1C(=S)CN=C(c2ccccc2)c2cc(Cl)ccc21 | -14.6% [at 35.3 µM] (inactive) | 
38 | CC(C)CC#N | 0.617% (inactive) | 
39 | O=S(=O)(O)C(F)(F)C(F)(F)C(F)(F)C(F)(F)C(F)(F)C(F)(F)F | 0.549% (inactive) | 
40 | O=C1OC(CCN2CCCCC2)OC1(c1ccccc1)c1ccccc1 (stereo not given) |  | 0.848 µM (active)
